Measurements: PubChem BioAssay AID540276 (National Center for Advancing Translational Sciences (NCATS), 2011)
Values joined by “and” are separate entries in the source; they are usually repeats but may differ in a detail not shown here. Identical values can stand only once. Hit rate of the full screen: of about 300,000 compounds, about 5,400 (1.8%) were called active. Entries that show only a call come without a potency. Roughly 28% stayed inconclusive and do not appear here. Calls come from the whole dose curve; tested in HEK293 cells. Many of the other results were omitted from the sample, so actives are more common in it than they were.
Potency is the fitted concentration of half-maximal effect.

Assay: qHTS for inhibitors of binding or entry into cells for Marburg Virus
Conditions: Marburg virus pseudotyped entry inhibition, cell reporter; series mostly up to 37.8 µM
With `CCOc1ccc(S(=O)(=O)N2CCN(C(=S)NCC3CCCO3)CC2)cc1` (centres undefined) the Potency was “inactive”.
In the case of `CCOc1ccc(-c2nnc(-c3ccco3)o2)cc1`, the Potency is reported as 6.51 µM (active).
With `CCS(=O)(=O)Nc1ccc(C(=O)NCCSc2ccccc2)cc1` the Potency was “inactive”.
In the case of `Cc1c(NC(=O)Nc2cccc([N+](=O)[O-])c2)c(=O)n(-c2ccccc2)n1C`, the Potency is reported as “inactive”.
With `Cc1cc([N+](=O)[O-])c(=O)[nH]c1C` the Potency was “inactive”.
With `COc1ccccc1C(=O)c1ccccc1C(=O)c1ccccc1` the Potency was “inactive”.
In the case of `COc1cc(/C=C2\SC(=S)N(Nc3ncc(C(F)(F)F)cc3Cl)C2=O)cc(OC)c1OC`, the Potency is reported as “inactive”.
In the case of `Cc1ccc(Br)c(NS(=O)(=O)c2cccc(C(=O)N3CCNC(=O)C3)c2)c1`, the Potency is reported as “inactive”.
For `N#C/C(=C1\CCCN1)c1nc(-c2ccccc2)cs1`, the Potency was “inactive”.
With `COc1ccccc1S(=O)(=O)c1c(C)cc(C)[nH]c1=O` the Potency was “inactive”.
In the case of `CC(NC(=O)Cn1cc(C(F)(F)F)cc(Cl)c1=O)c1ccccc1` (centres undefined), the Potency is reported as “inactive”.
With `O=C(c1cccc(F)c1)N1CCN(c2ccc([N+](=O)[O-])c(N3CCCCC3)c2)CC1` the Potency was “inactive”.
In the case of `CCOC(=O)N1CCN(C(=O)c2ccc(CN(c3ccc(C)c(C)c3)S(C)(=O)=O)cc2)CC1`, the Potency is reported as “inactive”.
For `O=C(Nc1c[nH]c(=O)[nH]c1=O)OCc1ccccc1`, the Potency was “inactive”.
In the case of `O=[N+]([O-])c1ccc(C=Nc2ccc(Cl)cc2Cl)s1`, the Potency is reported as 5.8 µM (active).
In the case of `CC(=O)OCC(=O)C1(O)CCC2C3CC(C)C4=CC(=O)CCC4(C)C3C(O)CC21C` (centres undefined), the Potency is reported as “inactive”.
With `CC(=O)c1ccc(NC(=O)C(C)OC(=O)c2ccc(NS(=O)(=O)c3ccc4[nH]c(=O)[nH]c4c3)cc2)cc1` (centres undefined) the Potency was “inactive”.
For `COc1ccc(-n2nc(C(=O)NCC(=O)N3CCN(c4ccccc4OC)CC3)c3ccccc3c2=O)c(OC)c1`, the Potency was “inactive”.
With `CCOc1ccc(/C=N/NC(N)=S)cc1` the Potency was “inactive”.
In the case of `CC(=O)N1CCc2ccc(N)cc21`, the Potency is reported as “inactive”.
In the case of `Cn1c(SCC(=O)Nc2cccc(NC(=O)c3cccs3)c2)nnc1-c1ccncc1`, the Potency is reported as 12.6 µM (active).
For `O=C(CN1CCN(c2ccccc2)CC1)Nc1ccc(F)cc1`, the Potency was “inactive”.
In the case of `O=C(c1ccc2c(c1)N(Cc1ccc(F)cc1)C(=O)c1ccccc1S2(=O)=O)N1CCN(c2ccccn2)CC1`, the Potency is reported as 5.01 µM (active) and 3.16 µM (active).
With `COc1ccc([C@H]2C(C#N)=C(N)Oc3n[nH]c(C)c32)cc1CSc1ccccn1` the Potency was “inactive”.
In the case of `Cc1oc2ccc(O)c(CN3CCCCC3)c2c1C(=O)Nc1cccc(C(F)(F)F)c1`, the Potency is reported as 10 µM (active).
For `CCCc1cc(=O)[nH]c(SCC(=O)Nc2ccc(C(=O)Nc3ccccc3OC)cc2)n1`, the Potency was “inactive”.
For `NC(N)=N/N=C/c1ccc(OCc2ccc(Cl)cc2Cl)cc1`, the Potency was 10.3 µM (active).
In the case of `CCCc1ccc(-c2csc(NC(=O)Cc3cccs3)n2)cc1`, the Potency is reported as “inactive”.
With `CN1CCN(C(=O)c2cnn(-c3ccccc3)c2NC(=O)c2ccc([N+](=O)[O-])cc2)CC1` the Potency was “inactive”.
In the case of `COc1ccc(-c2nc3cc([N+](=O)[O-])ccc3o2)cc1OC`, the Potency is reported as “inactive”.
With `CCOc1ccc(C(=O)NCC(=O)N2CCCCCCC2)cc1OCC` the Potency was “inactive”.
In the case of `O=C(Cc1ccc(NC(=O)C2CCCN(C(=O)CCc3ccccc3)C2)cc1)Nc1ccc(C(=O)N2CCOCC2)cc1` (centres undefined), the Potency is reported as “inactive”.
With `Cc1cc(-c2n[nH]c(=S)n2/N=C/C(Br)=C/c2ccccc2)n[nH]1` the Potency was 10 µM (active).
With `CCS(=O)(=O)Nc1ccc(C2=NN(C(C)=O)C(c3cccs3)C2)cc1` (centres undefined) the Potency was “inactive”.
In the case of `COc1ccc(OC)c(NC(=O)COC(=O)Cc2ccsc2)c1`, the Potency is reported as “inactive”.
For `CCOc1ccc(NC(=O)CN(C)C(=O)COc2cccc(CC)c2)cc1OCC`, the Potency was “inactive”.
For `Cc1ccc(-c2nn(-c3ccccc3)cc2/C=N/NC(=O)c2ccc3c(c2)OCO3)cc1`, the Potency was “inactive”.
With `COc1ccc(/C=N/S(=O)(=O)c2ccccc2)cc1OC` the Potency was “inactive”.
In the case of `CN1c2ccc(C=O)c3c(C=O)ccc(c23)N(C)C1(C)C`, the Potency is reported as 10 µM (active).
With `CC(=O)Oc1cccc(C(=O)Nc2ccccc2NC(=O)c2cccc(OC(C)=O)c2)c1` the Potency was “inactive”.
With `CCC(=O)N(Cc1cc2cc(OC)ccc2[nH]c1=O)c1ccccc1C` the Potency was “inactive”.
In the case of `Nc1ccc2c(c1)C(=Cc1cccnc1)c1ccccc1-2`, the Potency is reported as “inactive”.
With `COc1cc([C@H]2[C@@H]3C(=O)N(c4ccc(F)cc4)C(=O)[C@H]3ON2c2ccccc2)ccc1O` the Potency was “inactive”.
In the case of `Cc1ccc(C)c(NC(=O)CN(C)C(=O)COc2ccc3ccccc3c2)c1`, the Potency is reported as “inactive”.
With `Cc1cc(C)c(C)c(S(=O)(=O)Nc2cccnc2)c1C` the Potency was “inactive”.
In the case of `O=C(OCCOCn1cc(Br)c(=O)[nH]c1=O)c1ccccc1`, the Potency is reported as “inactive”.
For `COc1cccc(/C(C)=N/Nc2ncc(Cl)cc2Cl)c1`, the Potency was “inactive”.
For `Cc1cccc(C=CC(=O)c2ccc(Cl)cc2)c1`, the Potency was “inactive”.
With `COc1ccc(COC(=O)c2ccc(Cl)c(S(=O)(=O)N3CCOCC3)c2)cc1F` the Potency was “inactive”.
With `Cc1ccc(Nc2cc(C)nc3c(C)ccc([N+](=O)[O-])c23)cc1` the Potency was 11.2 µM (active).
In the case of `O=C(c1ccc(Cl)cc1)N1N=C(c2ccccn2)CC1(O)C(F)(F)F` (centres undefined), the Potency is reported as 7.94 µM (active).
In the case of `O=C(Nc1ccccc1)C1CCN(C(=O)c2ccc(Br)cc2)CC1`, the Potency is reported as “inactive”.
With `CC(C)Cn1c(=O)c2ccccc2n2c(CCC(=O)NCc3ccccn3)nnc12` the Potency was “inactive”.
For `COc1ccc(CCNC(=O)C(=O)NCC2OCCN2S(=O)(=O)c2cccs2)cc1OC` (centres undefined), the Potency was “inactive”.
For `CCCCC(=O)Nc1ccccc1N1CCN(c2ccc(F)cc2)CC1`, the Potency was 11.2 µM (active).
In the case of `COc1ccc(N2CC(NS(=O)(=O)c3ccc4ccccc4c3)CC2=O)cc1` (centres undefined), the Potency is reported as “inactive”.
For `CN1CCN(C(=O)C(=O)c2cn(CC(=O)N3CCCC3)c3ccccc23)CC1`, the Potency was “inactive”.
With `Cc1ccc(C)c(NC(=O)C2Cc3ccccc3CN2C(=O)OCc2ccccc2)c1` (centres undefined) the Potency was 2.51 µM (active).
For `CCOC(=O)c1ccc(NC(=O)CNC(=O)c2ccco2)cc1`, the Potency was “inactive”.
With `CN1C(CC(=O)Nc2ccc(Br)cc2)c2ccccc2CC1(C)C` (centres undefined) the Potency was 11.2 µM (active).
For `COc1ccc(NC(=O)N2CCCC2C(=O)NCc2ccccc2Cl)cc1` (centres undefined), the Potency was “inactive”.
In the case of `CC(=O)OC1CCC2C3CCC4=C(CC(F)C(=O)C4)C3CCC12C` (centres undefined), the Potency is reported as “inactive”.
In the case of `CCN1CCc2c(C#N)c(NCc3ccccc3)nc(NCCO)c2C1`, the Potency is reported as “inactive”.
With `CC(C)c1ccc2c(c1)c(SC(C)(C)C)c(CC(C)(C)C(=O)O)n2Cc1ccc(Cl)cc1` the Potency was 11.2 µM (active) and 6.51 µM (active).
For `C/C(=N\Nc1ccccc1)c1cccs1`, the Potency was “inactive”.
For `COCCn1c(C)cc(C(=O)CSc2nnc(C3CC3)n2C2CC2)c1C`, the Potency was “inactive”.
With `COC(=O)c1sc2ncccc2c1OCc1ccc(Cl)cc1Cl` the Potency was “inactive”.
For `COc1ccccc1NC(=O)N1CCCC1C(=O)NCc1cccs1` (centres undefined), the Potency was “inactive”.
In the case of `COc1ccccc1NC(=O)N(O)C1(C#N)CCCCC1`, the Potency is reported as “inactive”.
With `CCOc1ccc(CCNC(=O)Cn2nc(CC)n3c(cc4sc(CC)cc43)c2=O)cc1OCC` the Potency was “inactive”.
For `CN(C)/N=C/c1cn(-c2ccccc2)nc1-c1cccnc1`, the Potency was “inactive”.
In the case of `COc1cc(/C=N/NC(=O)Nc2ccccc2)ccc1OCCOc1ccccc1C`, the Potency is reported as 2.31 µM (active).
For `COc1ccc(CCn2ccc(O)c(Cc3ccc(Cl)cc3Cl)c2=O)cc1OC`, the Potency was 3.98 µM (active).
In the case of `CCNC(=O)CCc1nc(-c2ccc(C(C)(C)C)cc2)no1`, the Potency is reported as 8.91 µM (active).
For `CCC1CCCCN1C(=S)Nc1ccc(S(=O)(=O)Nc2ncccn2)cc1` (centres undefined), the Potency was “inactive”.
For `Fc1ccc(N2CCN(Cc3ccc4c(c3)OCO4)CC2)cc1`, the Potency was “inactive”.
In the case of `O=C(N/N=C/c1ccc(O)c2ccccc12)c1cccnc1`, the Potency is reported as “inactive”.
With `Cc1ccc2cc(CN(c3ccc(C)c(C)c3)S(C)(=O)=O)c(=O)[nH]c2c1` the Potency was 10 µM (active).
With `CCOc1cc(C=NNC(=O)CCCC(=O)NN=Cc2ccc(O)c(OCC)c2)ccc1O` the Potency was “inactive”.
With `Cc1cc(=O)oc2c(C)c(OC(C)C(=O)NC3CCN(Cc4ccccc4)CC3)ccc12` (centres undefined) the Potency was “inactive”.
With `CC(C)Oc1ccc(Oc2ccc(C(F)(F)F)cn2)cc1` the Potency was “inactive”.
With `CCCCCOc1ccc(CSC2=NCCN2)cc1[N+](=O)[O-]` the Potency was “inactive”.
In the case of `COc1cccc(CNCCc2c[nH]c3ccccc23)c1OCc1ccccc1F`, the Potency is reported as 7.3 µM (active).
In the case of `CC(C)CCNc1nc(N2CCCC2)c2c(c1C#N)CCN(C)C2`, the Potency is reported as 7.3 µM (active).
In the case of `CCOC(=O)c1sc2nc(CSCC(=O)OCc3ccc(C(=O)OC)o3)[nH]c(=O)c2c1C`, the Potency is reported as “inactive”.
With `O=C(COC(=O)c1cccs1)Nc1ccccc1Cl` the Potency was “inactive”.
With `CCOc1ccc(NC(=O)CN2CCN(CC(=O)Nc3ccc(OC)cc3)CC2)cc1` the Potency was “inactive”.
For `CC(NS(=O)(=O)c1ccc(OCC(=O)N2CCCC2)cc1)c1ccccc1` (centres undefined), the Potency was “inactive”.
In the case of `COc1ccc2nc(/N=C(\N)NC(=O)Nc3ccccc3)nc(C)c2c1`, the Potency is reported as “inactive”.
For `Cc1c(NC(=O)CN(C)CC(=O)Nc2ccc(F)c(F)c2F)c(=O)n(-c2ccccc2)n1C`, the Potency was “inactive”.
With `Cc1c(C(=O)NCCN2CCOCC2)sc2nc(-c3ccc(F)cc3)cn12` the Potency was “inactive”.
In the case of `CN(C)C(=O)c1ccc(NC(=O)c2ccccc2-c2ccccc2)cc1`, the Potency is reported as “inactive”.
With `CCOc1ccc(NC(=O)c2cn(C3CCCCC3)c(=O)c3c2c2ccccc2n3C)cc1` the Potency was “inactive”.
In the case of `CCS(=O)(=O)Nc1ccc(C2=NN(S(=O)(=O)c3ccc(F)cc3)C(c3ccco3)C2)cc1` (centres undefined), the Potency is reported as 18.3 µM (active).
With `CNN/C(N=Cc1ccc([N+](=O)[O-])s1)=N\S(=O)(=O)c1cc(C)c(Cl)cc1SCc1ccccc1` the Potency was “inactive”.
For `CCn1c(=O)c2cc(C(=O)NCCc3ccc(Cl)cc3)sc2c2ccccc21`, the Potency was “inactive”.
With `Cc1ccc(S(=O)(=O)N2CCC(C(=O)N3CCCCCCC3)CC2)cc1` the Potency was “inactive”.
With `CCOC(=O)C1CCN(S(=O)(=O)c2ccc3c(c2)N(C(C)=O)CCO3)CC1` the Potency was “inactive”.
In the case of `O=S(=O)(Nc1ccccc1)c1ccc(NS(=O)(=O)c2cccs2)cc1`, the Potency is reported as “inactive”.
